# Measurements as given in PubChem BioAssay AID624415 (National Center for Advancing Translational Sciences (NCATS), 2012).
# In all, about 390,000 compounds went through this assay and about 60 (0.02%) were called active. Cut-off read from the data, not from the text of the source: active = activity change below about -50%; inconclusive = between about -30% and that limit; inactive = weaker than that. The entries come from a sample that favours actives as a whole.
# Target: Mucolipin-1 (Homo sapiens) (UniProt Q9GZU1)
# Test: qHTS for Inhibitors of the Human Mucolipin Transient Receptor Potential 1 (TRPML1);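 note: stimulus is agonist 54-4 at its EC80 concentration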
# Conditions: TRPML1-inducible cells, Ca2+ dye fluorescence, FDSS; stronger effect = lower value; inhibition of EC80 agonist-evoked calcium signal
# Excerpt: Mutations of human Mucolipin transient receptor potential 1 (TRPML1) cause type IV mucolipidosis (ML4), a devastating neurodegenerative disease in young children. […] Currently, there is no treatment for ML4. […] Under physiological conditions, TRPMLs regulate membrane trafficking by transducing information about PI(3,5)P2 levels into changes in juxtaorganellar Ca2+, thereby triggering membrane fusion/fission events in the late endocytic pathways (endolysosomal trafficking). In addition, TRPML1 mediates release of Fe2+ from late endosomes and lysosomes, which is essential for cellular iron metabolism. Thus, impaired ion (Ca2+ and Fe2+) homeostasis underlies lysosomal dysfunction and ML4 phenotypes. In ML4 cells, the problem is twofold. First, defective Ca2+-dependent membrane trafficking due to TRPML1-deficiency causes accumulation of lipids and other bio-materials in the lysosome. The second strike comes from the lysosomal iron overload (due to impairment of TRPML1's Fe2+ conductivity), which converts the accumulated materials into the nondegradable (resistant to lysosomal degradation) lipofuscin (also called aging pigment) in the lysosome. Lipofuscin accumulation dramatically compromises the functions of lysosomes.
# Niemann-Pick type C (NPC) disease is another lysosome storage disease (LSD) with severe neurodegeneration during the childhood. Currently, there is no cure for NPC. […] Thus, TRPML1 is likely to be an essential regulator of lysosome ion homeostasis. We specifically hypothesize that stimulating TRPML1's Fe2+/Ca2+ channel activity in the lysosome using synthetic agonists can alleviate neurodegeneration associated with ML4 or NPC.
# To this end, a high throughput screen was developed in a miniaturized format to screen against the Molecular Libraries Small Molecule Repository (MLSMR) to find small molecules that act either as inhibitors or agonist against the TRPML1 channel.
# NIH Chemical Genomics Center [NCGC]
# NIH Molecular Libraries Probe Centers Network [MLPCN]
# Assay Submitter (PI): Haoxing Xu, University of Michigan Ann Arbor
# TRPML1-DL cells are dissociated from flasks, counted and, brought up to a density of 500,000 cells per mL of media containing a 1X Tet inducer. Using a Multidrop Combi, 3 uL of this cell solution is dispensed to each well of a 1536 TC treated, black, clear bottom hi base plate for a final cell density of 1,500 cells per well. The assay plates are incubated overnight (approximately 16 hours) at 37 degrees C and 5% CO2. Using a Multidrop Combi, 2 uL of ABD Ca8 no wash dye plus quencher is added to each well. The assay plates incubate at room temperature in the dark for 45-90 minutes. The assay plate is read on the FDSS using the following protocol: 10 second baseline read, 23 nL of compounds and controls are added using 1536 pintool, agonist read for 110 seconds, 1 uL EC80 addition (4 uM final 54-4 diluted in media), antagonist read for 110 seconds.
# % is set by controls: 0 for no effect and ±100 for the full control effect.
# Chain of Mucolipin-1 (Homo sapiens) (Q9GZU1 whole entry, looked up): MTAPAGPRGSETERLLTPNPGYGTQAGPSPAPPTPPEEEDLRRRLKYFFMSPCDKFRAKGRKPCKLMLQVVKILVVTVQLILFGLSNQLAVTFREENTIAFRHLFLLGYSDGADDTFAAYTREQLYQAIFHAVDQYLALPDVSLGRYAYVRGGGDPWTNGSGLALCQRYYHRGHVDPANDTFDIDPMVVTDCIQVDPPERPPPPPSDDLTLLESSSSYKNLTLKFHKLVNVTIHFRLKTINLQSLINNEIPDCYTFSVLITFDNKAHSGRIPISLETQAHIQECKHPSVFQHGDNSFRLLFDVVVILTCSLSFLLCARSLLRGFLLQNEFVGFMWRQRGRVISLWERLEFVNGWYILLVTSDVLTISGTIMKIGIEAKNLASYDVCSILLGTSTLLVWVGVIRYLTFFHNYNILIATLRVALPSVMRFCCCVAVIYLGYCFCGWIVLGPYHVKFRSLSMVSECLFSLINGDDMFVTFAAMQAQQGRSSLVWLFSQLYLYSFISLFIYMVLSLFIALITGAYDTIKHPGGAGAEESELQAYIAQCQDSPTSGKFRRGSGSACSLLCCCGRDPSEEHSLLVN
row,SMILES,"activity change, negative = inhibition"
1,CCOC(=O)C1CCN(C(c2ccc(F)cc2)c2sc3nc(-c4ccco4)nn3c2O)CC1 (centres undefined),-5.17% (inactive)
2,COc1ccc(NC(=O)CSc2nc3ncccc3[nH]2)c(OC)c1,-10.8% (inactive)
3,COc1ccc(CNC(=O)c2ccc(NC(=O)N3CC4CCCN4c4ccccc43)cc2)cc1 (centres undefined),12% (inactive)
4,Cc1c(C(=O)N2CCCC2)oc2c1-c1nn(CC(=O)NCc3ccc(OC(C)C)cc3)cc1CC2,30.2% (inactive)
5,CCNS(=O)(=O)c1cc(-c2nnc(Nc3cccc(C(F)(F)F)c3)c3ccccc23)ccc1C,-9.21% (inactive)
6,O=C(CSCc1cnn(-c2ccccc2)c1-n1cccc1)NCc1ccccc1Br,2.1% (inactive)
7,CCOc1ccc(C(=O)c2cn(Cc3ccc(F)cc3)c3ccc(F)cc3c2=O)cc1,34.7% (inactive)
8,CCOC(=O)CSC1=Nc2ccccc2C2=NC(CCC(=O)NCc3ccc(F)cc3)C(=O)N12 (centres undefined),-10.5% (inactive)
9,COc1ccc(N2CCN(C(=O)C3CCCN(C(=O)c4cc5sccc5n4C)C3)CC2)cc1 (centres undefined),-10.9% (inactive)
10,CCc1ccc2ncc3c(-c4ccc(C)cc4)nn(CC(=O)NCc4ccccc4)c3c2c1,1.33% (inactive)
11,Cc1ccc(NC(=O)Cc2ccc(NC(=O)N3CCCCc4ccccc43)cc2)cc1,8.17% (inactive)
12,COc1cc(Br)cc2cc(S(=O)(=O)c3ccccc3)c(=O)oc12,0.895% (inactive)
13,O=C(Nc1ccc(OC(F)(F)F)cc1)c1cc2c(=O)n3ccccc3nc2s1,9.57% (inactive)
14,CSc1nc(=O)c2c(n1C)NC(=O)CC2c1ccccc1OC(C)C (centres undefined),-8.74% (inactive)
15,CCc1ccc(CNC(=O)C2CCN(c3nn4cc(-c5ccc(F)cc5)nc4s3)CC2)cc1,20.9% (inactive)
16,O=C(Nc1nc2c(s1)CCCC2)c1ccccc1F,7.29% (inactive)
17,COc1ccc(NC(=O)NC(C)c2c(-n3cccc3)sc(C)c2C)cc1OC (centres undefined),12.5% (inactive)
18,Cc1ccc(NC(=O)NC(C)c2c(-n3cccc3)sc(C)c2C)c(C)c1 (centres undefined),43% (inactive)
19,CCOc1ccccc1CNC(=O)c1cnc2c(-c3ccc(OCC)c(OCC)c3)c(C)nn2c1C,-5.19% (inactive)
20,CC(C)c1ccc(NC(=O)c2ccc3c(O)c(S(=O)(=O)c4ccccc4)c(=O)[nH]c3c2)cc1,8.74% (inactive)
21,COc1cccc(C(=O)NC2=NC(c3ccc(N(C)C)cc3)CC(=O)N2)c1 (centres undefined),4.87% (inactive)

row,SMILES,"activity change, negative = inhibition"
1,Cc1c(NS(=O)(=O)c2ccc(Cl)cc2)c(=O)n(-c2ccccc2)n1C,-2.41% (inactive)
2,O=C(CCc1nc(CN2CCN(S(=O)(=O)c3ccc(Cl)cc3)CC2)no1)N1CCCCC1,8.21% (inactive)
3,Cc1ccc(C)c(N2CCN(C(=O)C3CCC(CNS(=O)(=O)c4cccs4)CC3)CC2)c1 (centres undefined),13.9% (inactive)
4,CCOC(=O)c1cccc(NS(=O)(=O)c2cn(C)c(C)n2)c1,9.58% (inactive)
5,COc1ccccc1-c1ccnc2[nH]n(-c3ccccc3)c(=O)c12,-0.876% (inactive)
6,O=C(Nc1ccc2nc(SCC(=O)N3CCCc4ccccc43)sc2c1)c1ccc(F)cc1,-5.54% (inactive)
7,COc1ccc(CCC(=O)NCc2ccc3c(c2)CCN3C(=O)c2ccc(F)cc2)cc1,-24.8% (inactive)
8,COc1cccc(-c2nnc(SCC(=O)N3CCC(C)CC3)o2)c1,0.454% (inactive)
9,Cn1c(=O)c2sccc2n2c(CCC(=O)NCc3ccccc3Cl)nnc12,2.41% (inactive)
10,COc1ccc(NC(=O)c2cc3cc(C)ccc3n2C)cc1,-10.1% (inactive)
11,COc1cccc(NC(=O)c2csnn2)c1,-5.21% (inactive)
12,Cc1ccccc1NC(=O)Cn1c(=O)n(CCc2ccccc2)c(=O)c2ccccc21,-6.8% (inactive)
13,COc1ccc(CNC(=O)c2cc3c(=O)[nH]c4ccccc4c3s2)cc1,-6.35% (inactive)
14,COc1ccc(Nc2ncc3c(n2)CCN(C(=O)OC(C)(C)C)C3)cc1,-8.96% (inactive)
15,Cc1ccc2ncc(C(=O)Nc3ccc(OC(F)(F)F)cc3)c(=O)n2c1,4.29% (inactive)
16,COc1ccc(Br)cc1C1CC(=O)Nc2c1c(C)nn2-c1nc(C)cc(C)n1 (centres undefined),-2.53% (inactive)
17,Cc1ccc(S(=O)(=O)N(CC(=O)Nc2ccc(Cl)cc2Cl)c2ccccc2C)cc1,59.9% (inactive)
18,Cc1cccc(C(=O)N2c3nc(-c4ccco4)nn3C3(CCCCC3)[C@@H]3CCCC[C@@H]32)c1,-0.973% (inactive)
19,COc1ccc(NC(=O)c2ccc3nc(CCc4ccccc4)oc3c2)c(OC)c1,3.32% (inactive)
20,COc1ccccc1-c1cc(C(F)(F)F)nc(S(=O)(=O)CCCC(=O)Nc2cc(C)ccc2O)n1,-10.5% (inactive)
21,Cc1ccccc1CN1CCC(CNC(=O)c2c(C)oc3ncnc(N4CCCCC4)c23)CC1,3.2% (inactive)

row,SMILES,"activity change, negative = inhibition"
1,CCOC(=O)C1CCCN(Cc2nc(N)nc(Nc3ccc(C)cc3)n2)C1 (centres undefined),-0.383% (inactive)
2,Cc1ccccc1C(=O)Nc1cc(C)c(O)c(-c2nc3ccccc3o2)c1,-18.1% (inactive)
3,CCOC(=O)c1ccc(NC(=O)C2CC(=O)N(c3ccc(C(C)C)cc3)C2)cc1 (centres undefined),-2.44% (inactive)
4,Cc1ccccc1C(=O)NCc1nc(-c2ccc(Cl)cc2)no1,-1.57% (inactive)
5,COc1ccc(-c2c3c(=O)n(C)c(=O)n(C)c3c3c(C)nc4ccccc4n23)cc1,-0.184% (inactive)
6,Cc1ccc(N2CC(c3nnc(Cc4ccccc4Cl)o3)CC2=O)cc1 (centres undefined),-9.51% (inactive)
7,Cc1cccc(Cn2c(=O)n(CCC(=O)NCCc3ccc(Cl)cc3)c(=O)c3sccc32)c1,-20.1% (inactive)
8,O=C(CN1CCN(Cc2ccc(Cl)cc2)C1=O)NCc1ccc(F)cc1,3.6% (inactive)
9,CCN(CC)CCNC(=O)c1cc2c(=O)oc3ccc(C)cc3c2s1,-8.55% (inactive)
10,Cn1nnnc1SCCCNCc1ccc(Cl)cc1,25.2% (inactive)
11,Cc1cc(OCC(=O)NCC2(N(C)C)CCCCC2)cc(C)c1Cl,-7.81% (inactive)
12,CCOc1ccc(-c2cc3c(=O)n(CC(=O)NCc4ccc(OC)cc4)ccn3n2)cc1,14.1% (inactive)
13,C=COC(=O)N1CCN(/[N+]([O-])=N/Oc2ccc([N+](=O)[O-])cc2[N+](=O)[O-])CC1,5.96% (inactive)
14,COc1ccccc1-c1nnc(C2CCN(C(=O)c3ccc(Cl)cc3)CC2)o1,-16.2% (inactive)
15,CC(=O)N1CCCc2cc(S(=O)(=O)N3CCC(C(=O)NCc4ccc(C)cc4)CC3)ccc21,23% (inactive)
16,CCOC(=O)c1cccc(NS(=O)(=O)c2cc(-c3cnc(C)o3)ccc2OC)c1,21% (inactive)
17,CCN(CC)/[N+]([O-])=N/OCOC(=O)Cc1c(C)n(C(=O)c2ccc(Cl)cc2)c2ccc(OC)cc12,37.6% (inactive)
18,Cc1ccc(OCCSc2nc(C)c(Cc3ccccc3)c(=O)[nH]2)cc1,-16.6% (inactive)
19,CCN(CC)CCNC(=O)CN1N=C(c2ccc(OC)cc2)CCC1=O,-7.95% (inactive)
20,Cc1ccc(Nc2c(-c3ccc(N(C)C)cc3)nc3nc[nH]n23)cc1,-8.37% (inactive)
21,CCC(Sc1nnc(-c2ccc(OC)cc2)c(-c2ccc(OC)cc2)n1)C(=O)NC1CCCCC1 (centres undefined),-8.91% (inactive)

row,SMILES,"activity change, negative = inhibition"
1,CCOc1ccc(CCNC(=O)c2cc3c(=O)n(C)c4ccccc4c3n2C)cc1,-10.6% (inactive)
2,Cc1ccc(Cl)cc1N(C)C(=O)Cn1nc(Cc2cccnc2)c2ccccc2c1=O,-7.38% (inactive)
3,Cc1cccc(NC(=O)CN(c2ccc(C(C)C)cc2)S(=O)(=O)c2c(C)nn(C)c2C)c1C,3.79% (inactive)
4,Cc1ccccc1OCc1nc2c3cnn(-c4ccccc4F)c3ncn2n1,-5.46% (inactive)
5,COc1ccc(N2C(=O)CS(=O)(=O)C23C(=O)N(Cc2ccc(C)cc2)c2ccccc23)cc1Cl (centres undefined),40.4% (inactive)
6,CC(C)(C)n1ncc2c(=O)n(Cc3ccc(C(=O)c4ccccc4)cc3)cnc21,1.11% (inactive)
7,CCOc1ccc(S(=O)(=O)Nc2ccc3oc4c(c3c2)CC(C)CC4)cc1 (centres undefined),2.72% (inactive)
8,COc1cc(NC(=O)c2noc3c2CSc2ccccc2-3)cc(OC)c1OC,8.19% (inactive)
9,Cc1ccc(SCC(CC(C)C)N2CCN(CCc3ccccc3)CCC2=O)cc1 (centres undefined),35% (inactive)
10,CCc1nc2onc(C)c2c(=O)n1CC(=O)O,-8.95% (inactive)
11,COc1ccc(C(CCN2CCOCC2)c2c(OC)cc(OC)c3c2OC(=O)CC3c2ccc(OC)cc2)cc1 (centres undefined),-3.63% (inactive)
12,Cc1cccc(Cn2c(SCc3ccc(C(=O)N4CCC(C)CC4)cc3)nc3ccncc32)c1,10.3% (inactive)
13,CCc1ccc(S(=O)(=O)c2nnn3c2nc(NCc2ccccc2OC)c2cc(Cl)ccc23)cc1,11.3% (inactive)
14,O=C(CCS(=O)(=O)c1cc(Br)cc2c1N(C(=O)C1CC1)CC2)Nc1ccc(Br)cc1F,-10.7% (inactive)
15,Cc1ccc2cccc(NC(=O)C(C)Oc3ccc(C)c(C)c3)c2n1 (centres undefined),-1.63% (inactive)
16,O=C(O)c1ccc(Nc2nc(-c3ccccc3)c3cc(Br)ccc3n2)cc1,16.7% (inactive)
17,COc1c(Cl)cc(C(=O)N(Cc2ccccc2F)C2CCS(=O)(=O)C2)cc1Cl (centres undefined),-13.9% (inactive)
18,Cc1nn(C(C)C(=O)NCCc2ccccc2)c(=O)c2c1sc1ccccc12 (centres undefined),-5.78% (inactive)
19,COc1ccc(C2CC(O)(c3ccccc3)Oc3cc(C)cc(C)c32)cc1 (centres undefined),9.65% (inactive)
20,N#Cc1ccccc1Cn1cnc2nc3c(cc2c1=O)CCCC3,-15.7% (inactive)
21,CCn1c(C(=O)Nc2cc(Cl)ccc2C)cc2sc(Cl)cc21,16.9% (inactive)
